# Source: PubChem BioAssay (Tox21)
# Calls of active or inactive are those of the source. Calls come from the whole dose curve; as a rule, active = well fitted curve in the direction sought with a large enough effect in the repeat runs; inconclusive = weak or mixed curves; inactive = flat fitted curve, though single readings scatter.
# Assay: qHTS assay to test for compound auto fluorescence at 590 nm (red) in HEK293 cell free culture (AID 720683)
# Conditions: cell-free medium autofluorescence, Ex540/Em590 red; series mostly up to 91.3 µM; fluorescence, % of fluorescent control: at the top concentration
# Method in brief: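 Cell-free wells of DMEM with 10% FBS received compound, and intrinsic fluorescence was read at excitation/emission 540/590 nm. Values expressed as equivalence to Rose Bengal sodium.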
# % is set by controls: 0 for no effect and ±100 for the full control effect.
Structure (SMILES),"fluorescence, % of fluorescent control",outcome
CCC(CC)CO,-0.0697% (inactive),–
CC1COc2ccccc2N1 (stereo not given),-0.409% (inactive),–
NCCS,–,inactive
CC(C)(C)OC(=O)c1ccc(O)cc1,0.0577% (inactive),–
CC(C)OC(=O)CCCCC(=O)OC(C)C,0.068% (inactive),–
CC(C)CC(=O)O,0.168% (inactive),–
CCCCCCCCC1CCC(=O)O1 (stereo not given),-0.12% (inactive),–
Cc1cccc2nccnc12,0.045% (inactive),–
CCCCCOC(=O)CCC,0.0055% (inactive),–
CN1C(C)(C)CCCC1(C)C,0.222% [at 46 µM] (inactive),–
C[C@@H]1O[C@@H](O[C@@H]2[C@@H](O)[C@H](OCCc3ccc(O)c(O)c3)O[C@H](CO[C@@H]3O[C@H](CO)[C@@H](O)[C@H](O)[C@H]3O)[C@H]2OC(=O)/C=C/c2ccc(O)c(O)c2)[C@H](O)[C@H](O)[C@H]1O,0.0356% (inactive),–
CCCCCCOc1ccccc1C(N)=O,0.221% [at 46 µM] (inactive),–
O=C(O)C(=O)Cc1ccccc1,0.0227% (inactive),–
O=C(NCCN1CCOCC1)c1ccc(Cl)cc1,–,inactive
Nc1ncnc(Nc2ccccc2)n1,-0.25% [at 46 µM] (inactive),–
C=C(C)C(=O)OCC(C)(C)COC(=O)C(=C)C,-0.162% (inactive),–
BrCc1cccc(Oc2ccccc2)c1,-0.106% (inactive),–
c1ccc2nccnc2c1,-0.0105% [at 95.7 µM] (inactive),–

Structure (SMILES),"fluorescence, % of fluorescent control",outcome
COc1ccc(Br)c(C)c1,0.049% (inactive),–
COC(=O)C1CC(=O)C(C(=O)OC)CC1=O (stereo not given),0.0034% [at 3.72 µM] (inactive),–
CCOC(=O)CC(=O)c1ccccc1,0.0015% (inactive),–
Cc1c(I)c(=O)n(-c2ccccc2)n1C,-0.145% [at 46 µM] (inactive),–
COc1ccc(S(=O)(=O)N2c3ccc(Cl)cc3[C@@](O)(c3ccccc3Cl)[C@H]2C(=O)N2CCC[C@@H]2C(N)=O)cc1OC,0.0011% [at 46 µM] (inactive),–
O=C1c2ccccc2C(=O)C1c1ccccc1,0.0114% [at 18.6 µM] (inactive),–
BrCCCCCBr,0.0699% [at 95.7 µM] (inactive),–
CC(C)C[C@H](NC(=O)CNC(=O)[C@H](Cc1ccc(O)cc1)NC(=O)[C@H](CO)NC(=O)[C@H](Cc1c[nH]c2ccccc12)NC(=O)[C@H](Cc1cnc[nH]1)NC(=O)[C@@H]1CCC(=O)N1)C(=O)N[C@@H](CCCN=C(N)N)C(=O)N1CCC[C@H]1C(=O)NCC(N)=O (stereo in doubt),-0.125% [at 46 µM] (inactive),–
CN(CCOc1ccc(NS(C)(=O)=O)cc1)CCc1ccc(NS(C)(=O)=O)cc1,-0.0047% [at 46 µM] (inactive),–
O=C(c1ccc(O)cc1)c1ccc(O)c(O)c1O,0.0441% (inactive),–
O=C(O)c1cc(Br)c(O)c(Br)c1,0.488% (inactive),–
O=C1c2ccccc2C(=O)N1CCl,-0.198% (inactive),–
NCCN1CCOCC1,-0.334% (inactive),–
Nc1ccc(S(=O)(=O)Nc2ccc(Cl)nn2)cc1,–,inactive
C=COCCOCCOCCOC=C,-0.0329% (inactive),–
OCCN(CCO)c1cccc(Cl)c1,-0.0814% (inactive),–
CCOc1cc([N+](=O)[O-])c(OCC)cc1N1CCOCC1,0.128% (inactive),–
